Assay outcomes deposited in PubChem BioAssay by The Scripps Research Institute Molecular Screening Center.
DAX1 inh-1: DAX1 (NR0B1) inhibitors, primary screen, cell-based, HEK293, Gal4-DAX1, luciferase luminescence; inhibition, % at 6.75 µM; AID 504766, 2011; HEK293 Gal4-DAX1 luciferase reporter; 340,000 compounds, 0.99% hits; Nuclear receptor subfamily 0 group B member 1 (Homo sapiens), P51843;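 active means inhibition above the mean over all tested compounds plus 3 SD, cut at about 4.2% in these data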;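 further: 0% = DAX1-transfected cells with DMSO and 100% = empty-vector control cells with DMSO; inhibition shows as a rise in luminescence from relieved DAX1 repression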
Target sequence (P51843 207-470 limits assumed): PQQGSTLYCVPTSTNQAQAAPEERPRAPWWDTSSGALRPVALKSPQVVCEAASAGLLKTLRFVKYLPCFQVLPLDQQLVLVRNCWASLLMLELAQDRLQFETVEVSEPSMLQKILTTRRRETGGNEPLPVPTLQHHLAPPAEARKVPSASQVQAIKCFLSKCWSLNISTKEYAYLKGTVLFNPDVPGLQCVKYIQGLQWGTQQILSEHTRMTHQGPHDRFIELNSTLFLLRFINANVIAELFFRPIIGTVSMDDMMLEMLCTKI
ssDAF12 agonist: S. stercoralis DAF-12 nuclear receptor activators, primary screen, cell-based, luminescence, HEK293, GRIP1 co-expression, lit1-tk-luc | 370,000 compounds, 1% hits | Nuclear hormone receptor DAF-12 (Strongyloides stercoralis) | activation, % at 6.8 µM | HEK293 ssDAF-12/GRIP1 lit1-tk-luc reporter; % of 3 µM dafachronic acid response | AID 652126, 2013;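 active means activation above the mean over all tested compounds plus 3 SD, cut at about 0.9% in these data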;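 further: 0% = DMSO-only wells and 100% = 3 µM delta7-dafachronic acid wells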
hcDAF12 agonist: H. contortus DAF-12 nuclear receptor activators, primary screen, cell-based, luminescence, HEK293, lit1-tk-luc reporter | HEK293 hcDAF-12 lit1-tk-luc reporter; 0% DMSO, 100% Δ7-dafachronic acid | activation, % at 6.8 µM | 370,000 compounds, 1.4% hits | AID 652067, 2013;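 active means activation above the mean of all tested compounds plus 3 SD, cut at about 5.5% in these data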;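 further: 100% = response to 3 µM Δ7-dafachronic acid high control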
hgDAF12 agonist: H. glycines DAF-12 receptor agonists, primary screen, cell-based, luminescence, HEK293, GAL4 fusion, UAS-luciferase. Nuclear hormone receptor DAF-12 (Heterodera glycines), GAL4 fusion. HEK293 GAL4-hgDAF12 UAS-luciferase reporter, agonist luminescence; normalized to butyrate control. activation, % at 6.8 µM. 370,000 compounds, 1.8% hits;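 active means activation above a cutoff set at the mean of all screened compounds plus 3 SD, cut at about 10% in these data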;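 further: 0% = DMSO wells and 100% = sodium butyrate wells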
DAX1 inh-2: DAX1 (NR0B1) inhibitors on StAR promoter, primary screen, cell-based, luminescence, SF-1 (NR5A1), full-length DAX-1. HEK293T StAR-luciferase reporter, SF-1/DAX-1 repression relief. AID 652010, 2013. inhibition, % at 6.8 µM. 370,000 compounds, 1.1% hits;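 active means inhibition above the mean over all tested compounds plus 3 SD, cut at about 3.6% in these data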;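 further: 0% = DAX-1 cells with DMSO and 100% = cells lacking DAX-1 with DMSO; higher inhibition means more luminescence from relief of DAX-1 repression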
Starred values were filed as active, the others as inactive; nt = no result shown. Only some compounds are listed: those with a hit (about 4.1% of all), similar ones and a draw of the others.

SMILES | DAX1 inh-1 | ssDAF12 agonist | hcDAF12 agonist | hgDAF12 agonist | DAX1 inh-2
C=CCSc1nncn1/N=C/c1ccc(OC)cc1 | 4.9* | 0.9 | 3.2 | 11.2* | 2.5
Cc1cc(=O)[nH]c(N/N=C/c2ccc(F)cc2)n1 | 1.4 | 1.3* | -0.6 | -0.4 | 0.2
CC(/C=N/NC(=O)c1cccs1)=C\c1ccco1 | 0.3 | -1.2 | 2.3 | 12.3* | 3.0
Cc1nc2c(-c3ccc(Cl)cc3)cnn2c2c1CCC2 | -0.2 | 2.1* | 3.1 | 3.4 | -0.1
COc1cc(C(=O)NNC(=O)C2CCC2)cc(OC)c1OC | 0.4 | -1.2 | -0.4 | 2.1 | 0.3
CCCCCCCCN1C(=O)[C@@H](CC(=O)N2CCOCC2)C[C@@]2(C(=O)OC)C1=C[C@H](C(C)(C)C)O[C@@H]2C | nt | -1.1 | -0.5 | -0.9 | -0.6
CCOC(=O)C(C)Sc1ccc2nnc(CCNS(=O)(=O)c3ccccc3)n2n1 (centres undefined) | 5.8* | -1.1 | -0.7 | 0.2 | 0.4
CCCCNC(=O)C[C@H]1C[C@@]2(C(=O)OC)C(=C[C@H](C(C)(C)C)O[C@@H]2C)N(Cc2cccc3ccccc23)C1=O | nt | -1.5 | -1.0 | -1.7 | -0.6
O=C(COc1ncnc2ccccc12)c1ccc2c(c1)OCCO2 | 2.5 | 0.5 | 5.2 | 11.1* | 1.6
Cc1ccc(C(=O)Cn2nnc3ccccc32)cc1[N+](=O)[O-] | 6.0* | -0.4 | 1.1 | 0.4 | 0.6
CCN(CC)C(=O)CSc1nnc(-c2ccccn2)n1C | nt | -1.1 | -0.7 | 2.3 | -0.4
CCCCNC(=O)C[C@H]1C[C@@]2(C(=O)OC)C(=C[C@H](C(C)(C)C)O[C@@H]2C)N(Cc2ccccc2)C1=O | nt | -1.3 | 0.7 | 1.3 | -0.6
NC(=O)C1CCN(C2CC(=O)N(Cc3cccs3)C2=O)CC1 (centres undefined) | 1.7 | 1.2* | 0.0 | -1.0 | -0.1
CCc1c(C)c2ccc(OCC(=O)NCC3CCC(C(=O)O)CC3)c(C)c2oc1=O (centres undefined) | 2.1 | -0.6 | -0.1 | 11.4* | -0.1
CCCC1CCC(=NNS(=O)(=O)c2ccc(C)c([N+](=O)[O-])c2)CC1 (centres undefined) | -0.2 | -0.8 | -0.7 | 2.4 | -0.2
CSc1snc(SCC(N)=O)c1C#N | -0.1 | -1.5 | -1.2 | 11.8* | 0.0
CCOC(=O)[C@]12CCCC=C1N(Cc1ccc(OC)cc1)C(=O)[C@@H]2CC(=O)NCCCCc1ccccc1 | nt | -1.6 | -4.2 | -1.6 | -1.3
CS(=O)(=O)Cc1ccc(C(=O)NC2CCN(Cc3ccccc3)C2)cc1 (centres undefined) | 4.2* | -0.5 | 1.1 | -0.5 | 0.8
C/C(N)=C(/C#N)C(=O)CSc1nn(-c2ccc(Cl)cc2)c(=S)s1 | 2.2 | -1.4 | 0.0 | 10.5* | 1.7
C[C@H](O)[C@@H]1CN2CCc3c([nH]c4c(-c5ccc6c(c5)OCO6)cccc34)[C@@H]2C[C@@H]1N(C)C(=O)Nc1ccccc1 | nt | -0.9 | -3.0 | 4.0 | -1.5
COCCCNC(=O)CN1C(=O)C2CCCCN2C(=O)c2ccccc21 (centres undefined) | nt | -1.5 | 1.8 | -1.1 | -0.8
COc1cc(OC)cc(-c2csc(N3CCC(C(N)=O)CC3)n2)c1 | nt | -1.7 | -0.8 | 3.6 | nt
Cc1ccc2nc(-c3cccc(S(=O)(=O)N(C)C)c3)cn2c1 | 0.2 | -0.2 | 2.4 | 10.6* | 1.2
COCCC(=O)N1CCC(Oc2ccc(C(=O)NCCn3cccn3)cc2)CC1 | -0.2 | -1.3 | -1.4 | 1.1 | 0.3
CC1CCC2(CC1)CCN(CCCOC(=O)Nc1cccc(C(F)(F)F)c1)C2=O (centres undefined) | nt | -1.0 | -0.7 | 0.6 | -2.9
SMILES | DAX1 inh-1 | ssDAF12 agonist | hcDAF12 agonist | hgDAF12 agonist | DAX1 inh-2
COc1cc(OC)cc(C(=O)NNC(=S)Nc2ccccc2OC)c1 | 2.2 | -1.7 | 1.6 | 2.3 | 0.3
Cc1nn(-c2ccccc2)c2sc(C(=O)NCCc3ccccc3)cc12 | nt | -2.0 | -0.1 | 5.1 | -1.0
O=c1c2ccccc2c(/C=N/NS(=O)(=O)c2ccccc2)c(O)n1-c1ccccn1 | -0.5 | 1.0* | -0.1 | -0.2 | -0.8
Cc1ccc(C(=O)N2CCC[C@@H]2C(=O)N2CCC[C@@H]2C(=O)NCc2ccccc2)cc1 | nt | -0.6 | -0.3 | 0.8 | -0.1
Cc1noc(C)c1NC(=O)Nc1ccc2c(c1)C(=O)N([C@@H](C)CO)C[C@@H](C)[C@H](CN(C)S(=O)(=O)c1ccc(F)cc1)OCCCC[C@H](C)O2 | nt | -1.2 | 1.3 | 1.5 | nt
CCS(=O)(=O)N1CCN(Cc2ccccc2OC)CC1 | -0.4 | 1.2* | 1.1 | -0.5 | 0.7
Cc1ccc(S(=O)(=O)N2CCOC2C(Cl)(Cl)Cl)cc1 (centres undefined) | -0.1 | 1.2* | -2.4 | -3.6 | 0.5
OCC1OC(n2ccc3c(SCc4ccccc4)ncnc32)C(O)C1O (centres undefined) | 2.7 | -0.8 | 2.1 | 13.0* | 3.3
CC(=O)Oc1ccc([C@@H]2COc3c(ccc4c3C=CC(C)(C)O4)C2)c(OC(C)=O)c1 | 4.4* | -1.4 | 1.9 | 4.8 | 0.7
O=C(Cc1cccs1)NC1CCCCN(Cc2ccc(Cl)cc2)C1=O (centres undefined) | nt | -0.8 | 1.5 | 1.4 | -0.8
CS(=O)(=O)c1ccc(-c2nn[nH]n2)cc1 | 0.4 | -0.8 | 0.2 | -1.5 | -0.5
Cc1cc(N2CCN(CC(C)(C)O)C[C@H]2C)ccc1N1CCN(CC(C)(C)O)[C@H](C)C1 | nt | -1.1 | -1.4 | 1.5 | 0.2
O=[N+]([O-])c1ncccc1OCc1ccc(Br)cc1F | -0.2 | -0.5 | 0.8 | 10.6* | 0.3
Clc1ccc(-c2nc3ccccc3nc2-c2ccccc2)cc1 | -0.4 | -1.3 | 6.1* | -4.3 | 0.0
CCOc1cccc(-c2nnc3n2N=C(c2ccc(OC)cc2)CS3)c1 | nt | -2.2 | -4.1 | -0.9 | -3.4
O=C(CSc1nnc(-c2cccc(F)c2)o1)N1CCOCC1 | 2.0 | -0.7 | -1.6 | -3.2 | -0.2
Nc1nnn(-c2ccccc2)c1-c1ccccc1 | 4.6* | -1.7 | 2.1 | -0.9 | 0.4
COc1cccc(Cn2nnc(C(=O)NCCc3ccc(Cl)cc3)c2N)c1 | 5.5* | -1.6 | -1.3 | 3.0 | -0.8
O=C(Nc1ccccc1)c1ccc(-c2ccccc2C(F)(F)F)o1 | -0.3 | -0.9 | -0.8 | 7.3 | 0.5
CCN1CCCC1CNC(=O)c1cc2c(-c3ccc(Cl)cc3)nn(C)c2s1 (centres undefined) | 4.6* | nt | nt | nt | nt
O=C1CCC(CNc2ccccc2)N1c1ccccc1 (centres undefined) | nt | -1.1 | 0.5 | -2.0 | nt
NS(=O)(=O)c1ccc(Nc2nc3ccccc3nc2NS(=O)(=O)c2cccc([N+](=O)[O-])c2)cc1 | 5.0* | -1.1 | -0.8 | 1.1 | 0.4
COc1ccc(CCNC(=O)c2cnn(-c3ccccc3)c2N)cc1OC | nt | -1.1 | -2.1 | -1.7 | -1.1
COC(=O)C[C@@H]1CC[C@@H]2[C@@H](COc3ccc(NC(=O)Nc4ccc(F)cc4)cc3C(=O)N2C)O1 | nt | -0.2 | 0.6 | 0.7 | -1.2
COc1ccc2c(c1)CCCN2C(=O)C1CCCN(S(=O)(=O)c2cccc3cccnc23)C1 (centres undefined) | nt | -0.9 | -0.7 | -4.5 | 0.1
Cc1cc2nc(-c3cccnc3SCC(=O)NC(C)C)[nH]c2cc1C | 0.8 | -0.3 | 4.4 | 9.6 | 4.1*
